From PubChem
An excerpt weighted towards active compounds, which were near 0.51% of everything screened.
FMDV antiviral: antivirals against foot and mouth disease virus; FMDV antiviral cell assay, firefly luciferase signal; Potency, µM (series often up to 57.5 µM), without a hit: at the top dose activity change, negative = inhibition, actives largely listed as inhibitors; 120,000 tested, 0.23% active; AID 1745856; also: nearly all actives have a fitted effect of over 60% in size
FMDV Renilla: antivirals against foot and mouth disease virus replicon | FMDV replicon cells, Renilla luciferase signal | Potency, µM (top dose mostly 57.5 µM), for inactives: top-dose activity change, negative = inhibition, actives largely listed as inhibitors | 120,000 tested, 0.32% active | AID 1745857; also: nearly all actives have a fitted effect of over 55% in size
Numbers without * were called inactive; ? = inconclusive; [ ] = remark or other dose. Calls follow the shape of the full dose curve. % is scaled to controls: 0 for no effect and ±100 for the full control effect; potency is read from the fitted curve at half-maximal effect.

SMILES | FMDV antiviral | FMDV Renilla
CCCCS(=O)(=O)c1oc(-c2cccs2)nc1S(=O)(=O)c1ccc(F)cc1 | 28µM* | -5%
O=C(CSc1ncnc2ccccc12)c1ccc2c(c1)OCCCO2 | -31% | 14µM*
CSc1ccc(CNCCN2CCCC2)cc1 | -7% | 9%
O=C(Nc1cccc2cccnc12)c1ccc(F)cc1 | 90% | -11%
N#Cc1c(N2CCN(C(=O)C(=O)N3CCCC3)CC2)nc(-c2ccco2)c2c1CCCC2 | -15% | -7%
COc1ccc(S(=O)(=O)Oc2ccc3ccc(=O)oc3c2)cc1OC | ? | -2%[1.06 µM]
Cc1nc2c(C)cccn2c1/C(O)=C1\C(=O)C(=O)N(CCN2CCOCC2)C1c1ccccc1F (configuration not stated) | 1% | -10%
Cc1cccc(Cn2c(NCCO)nc3c2c(=O)n(C)c(=O)n3C)c1 | ? | 11µM*
O=C(CCc1ccccc1)Nc1ccc(-c2nc(-c3ccccc3)co2)cc1 | 108% | -5%
C[C@@H]1O[C@@H](O[C@@H]2C=C3CC[C@@H]4[C@H](CC[C@]5(C)[C@@H](c6ccc(=O)oc6)CC[C@]45O)[C@@]3(C)CC2)[C@H](O)[C@H](O)[C@H]1O | -85% | -79%
Cc1ccc(CNC(=O)CC2C=CCC2)cn1 (configuration not stated) | 3% | -8%
CCS(=O)(=O)N1CCc2cc(C(=O)Nc3ccc(C)c(Cl)c3)ccc21 | 96% | 22%
Cc1ccc(Cl)cc1-n1ncc2c(N3CCN(Cc4ccccc4)CC3)ncnc21 | 22µM* | 35µM*
CN(C)c1ccc(/C=N/Nc2ccccc2Cl)cc1 | 166% | -7%
Cc1ccc(N/N=C/C(Br)=C/c2ccccc2)cc1Cl | 161% | 16%
N#CC(C(=O)NCc1ccccc1)c1nc2ccccc2nc1N1CCN(c2ccc(F)cc2)CC1 (configuration not stated) | 8% | 1%
O=C(Nc1ccc(S(=O)(=O)N2CCCCC2c2cccnc2)cc1)c1ccc(Br)cc1 (configuration not stated) | 25µM* | ?
CS(=O)(=O)c1ccc(C(=O)Nc2c(Cl)cc(NC(=O)c3ccco3)cc2Cl)cc1 | 19% | 1%
N#CCOc1ccc2ccccc2c1 | 13µM* | 1%
COc1cc(CN(C(=O)c2ccc(OC(C)C)cc2)c2ccccn2)cc(OC)c1OC | ? | 10µM*
COc1ccc(-c2nc(SCc3cc(=O)c4cc(C)ccc4[nH]3)n[nH]2)cc1 | -16% | ?
CSc1ccc(CN(C)C(=O)CSc2nnc(COc3ccc(Cl)cc3)n2C)cc1 | 10µM* | 4µM*
COc1cccc(NC(=O)CN(C)S(=O)(=O)c2ccc3nc(C)sc3c2)c1 | 15% | -8%
CCn1c(C)c(/C=C/c2cc[n+](C)cc2)c2ccccc21 | ? | 14µM*
CCOC(=O)N1CCc2c(sc3c2C(=O)NC(c2cccc4ccccc24)N3)C1 (configuration not stated) | 4% | 9%
SMILES | FMDV antiviral | FMDV Renilla
Cc1cc(C)n(-c2nc3c(c(=O)n(CCc4ccccc4)c(=O)n3C)n2CCC(C)C)n1 | ? | 5µM*
CCCCOc1ccc(C(=O)C(CCC(CNC(C)(C)C)C(=O)c2ccc(OCCCC)cc2)CNC(C)(C)C)cc1 (configuration not stated) | ? | 28µM*
CCCN(CCC)S(=O)(=O)NCc1ccnc(N2CCN(c3ccc(F)cc3)CC2)c1 | -29% | -13%
CC1=C(C#N)C(c2cc(Br)ccc2OC(F)F)C(C#N)=C(C)N1 | ? | 28µM*
CCCCCC(C)NCc1sccc1C (configuration not stated) | 11% | 11%
Cc1csc2nc(-c3cccc(NC(=O)c4ccccc4F)c3)cn12 | 116% | 20%
CN(CC(=O)N(C)C1CCCc2ccccc21)c1ncnc2nc[nH]c12 (configuration not stated) | -11% | -16%
Cc1cc(C(=O)Cn2c(Cl)nc3c2c(=O)n(C)c(=O)n3C)c(C)n1CCc1ccccc1 | 28µM* | 7.9µM*
Cc1ccc2nc(/C(C#N)=C/c3cccc(O)c3)[nH]c2c1 | 188% | 17%
Cc1cccc(-c2nnc(SCC(=O)N3CCCCC3)o2)c1 | 131% | 9%
COc1ccc(/C=C\c2onc(C)c2S(=O)(=O)N2CCC(C(=O)Nc3ccc(F)cc3F)CC2)cc1 | 32µM* | 28µM*
CCN(C(=O)c1ccco1)c1nc(-c2ccccc2)cs1 | 119% | 18%
Cc1nc2cc(-c3ccccc3)nn2c(C)c1CCC(=O)Nc1ccc(F)cc1 | 3.2µM* | -3%
CC1=C(C#N)C(c2ccccc2C)C(C#N)=C(C)N1 | -18% | -4%
CCCNC(=O)NC(=O)CN(C)Cc1ccccc1C(F)(F)F | 3% | 0%
CN(C(=O)CSc1nc2ccc(NC(=O)COc3ccc(Cl)cc3)cc2s1)c1ccccc1 | -19% | -13%
Cc1ccc(C)c(NC(=O)COC(=O)c2ccc3ccccc3n2)c1 | -5% | -15%
Cc1cccc(C)c1-n1nnnc1SCn1nnc2ccccc2c1=O | 20µM* | 18µM*
O=C(c1ccc(Cl)cc1)N1CCN(c2nc3ccccc3s2)CC1 | 13% | 0%
COC(=O)c1ccc(COc2ccc3c(-c4ccc(F)cc4)noc3c2)cc1 | 16% | 16%
O=C(O)c1ccc(/C=C/c2nc3cc(Cl)ccc3o2)cc1 | 67% | 4%
O=Cc1cc(Cl)c(O)c(Br)c1 | 5% | -6%
O=C(CCCCn1c(=O)[nH]c2ccsc2c1=O)N1CCN(c2cccc(C(F)(F)F)c2)CC1 | ? | 9%
COc1ccccc1NC(=O)CSc1nc2ccsc2c(=O)n1C | 22µM* | 22µM*
CC1=C(C)CC(C(=O)NC(C)C(C)(C)C)C(C(=O)O)C1 (configuration not stated) | 0% | 17%
SMILES | FMDV antiviral | FMDV Renilla
Cc1cc(C(=O)Cn2cnc3c2c(=O)n(C)c(=O)n3C)c(C)n1C | 0% | 42%
O=S1(=O)C=CC2ON=C(c3c(Cl)cccc3Cl)C21 (configuration not stated) | ? | 32µM*
C[N+]1(CCCCCCCCCCCCCO)CCCC1 | ? | 20µM*
Cc1ccc2c(c1)c(/C=C/c1cc[n+](C)cc1)c(C)n2C | ? | 8.9µM*
COc1cc(/C=C(\C#N)C(N)=C(C#N)C#N)cc(Cl)c1O | 0% | 4%
CC(C)c1ccc(NC(=O)Cn2c(=O)oc3cc(S(=O)(=O)N4CCCC4)ccc32)cc1 | 6.3µM* | ?
O=C(Nc1ccncc1)c1ccc(SC(F)(F)F)cc1 | ? | 20µM*
COCCNC(=O)C(=O)N1CCN(c2nc(-c3ccccc3)c3c(c2C#N)CCCC3)CC1 | -5% | 20%
CCCN1CCc2nc(N)c(C#N)c(-c3cc(OC)c(OC)c(OC)c3)c2C1 | 11% | 4%
N#Cc1ccc(Oc2ccc(Cl)c(Oc3ccc(C#N)c(C#N)c3)c2)cc1C#N | ? | 2.5µM*
O=C(Nc1ccc(-n2cccn2)c(F)c1)C1CCN(C(=O)c2ccco2)CC1 | -7% | -19%
Cc1ccc(C2CCCN2C(=O)c2cc(C)on2)cc1 (configuration not stated) | -4% | -9%
CC(c1cccs1)N(C)C(=O)Cc1n[nH]c(=O)c2ccccc12 (configuration not stated) | 179% | 34%
O=C(Nc1cccc(C(F)(F)F)c1)c1nc2ccccc2nc1N1CCCCC1 | -9% | 1%
CCN(CC)S(=O)(=O)NCc1ccnc(N2CCN(c3ccc(F)cc3)CC2)c1 | ? | 10µM*
Cc1ccc(N/N=C/c2cccc(C(F)(F)F)c2)cc1Cl | 3% | 9%
Cc1cccc(NC(=O)CCl)c1 | ? | 32µM*
